This is an account of results in PubChem BioAssay.

The nature of assay [1]: rapamycin-like changes in RPL19A-GFP expression – cell-based, S. cerevisiae, multiplex flow cytometry, primary screen (AID 1862; in the data active = percent of DMSO control GFP below about 86%;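 note: lower values mimic rapamycin by blocking the RPL19A rise seen in DMSO cells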). As to conditions: S. cerevisiae RPL19A-GFP strain, flow cytometry fluorescence, 3 h; at 10 µM; stronger effect = lower value. For orientation: A flow cytometer gives signals particle by particle.
Assay [2] in a line: TOR pathway GLN3 branch reporter MEP2-GFP changes – S. cerevisiae, multiplex flow cytometry, primary screen (AID 1867;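 active = GFP response, as percent of the DMSO control, above the screen-wide mean plus 3 SD, about 139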;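 note: median GFP channel fluorescence of barcode-gated MEP2-GFP cells measured by flow cytometry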). As to conditions: S. cerevisiae MEP2-GFP strain, 3 h, at 10 µM, stronger effect = higher value.
Assay [3] in a line: TOR pathway RTG branch CIT2 reporter changes – S. cerevisiae, GFP fusion, multiplex flow cytometry, primary screen (AID 1870;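 active = percent response above a set limit, the screen-wide mean plus 3 SD, cut at about 130% in these data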;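 note: barcoded CIT2-GFP strain pooled with four other GFP strains with rapamycin as positive control; median GFP fluorescence per well over plate mean of DMSO wells so 100% = DMSO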). As to conditions: S. cerevisiae CIT2-GFP expression, 3 h, at 10 µM, stronger effect = higher value.
The nature of assay [4]: TOR pathway LAP4-GFP level changes – S. cerevisiae, multiplex flow cytometry, primary screen (AID 1873;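 active = GFP signal, as percent of the solvent control, above the screen mean plus 3 SD, about 149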). As to conditions: S. cerevisiae LAP4-GFP expression, 3 h, at 10 µM, stronger effect = higher value.
A short description of assay [5]: yeast AGP1-GFP level changes, GLN3 branch – cell-based, multiplex flow cytometry, S. cerevisiae, primary screen (AID 1887;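 active = GFP signal above the screen-wide mean plus 3 SD, that is over about 124.5% of the solvent control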;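 note: AGP1-GFP fusion strain of S. cerevisiae within a five-strain barcoded multiplex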). As to conditions: 3 h, at 10 µM, stronger effect = higher value.
The nature of assay [6]: reduced mouse 2C T cell binding to pMHC/ICAM-1 vesicles – MLPCN validation set, flow cytometry, LFA-1/ICAM-1 modulator project, pilot screen (AID 2523;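 active = response below a set limit, under 55% cells CD8-positive and vesicle-bound, and CD8 cells' 90th-percentile brightness under 279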;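 for vesicle binding response: mean PE anti-B7-1 fluorescence of CD8+ cells relative to row control; 100% = QL9-loaded vesicles with DMSO vehicle in the same plate row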). As to conditions: 2C mouse CD8+ T cells, at 7 µM, stronger effect = lower value; double positive events: measured here: CD8+/vesicle+ event percentage.
Assay [7] concerns the target Integrin beta-1 (Homo sapiens) + Integrin alpha-4 (Homo sapiens) (UniProt P13612+P05556). The assay is described as follows: alpha4beta1 integrin LIBS antibody binding reduction – U937 cells, HUTS-21 mAb, flow cytometry, validation set, VLA-4 allosteric modulator project, pilot screen (AID 2674;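 active = inhibition above 50%, about 3 SD of the validation set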;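 note: antibody binding induced by the VLA-4 ligand LDV present at three times its Kd; 0% = LDV ligand with antibody and no compound and 100% = antibody without LDV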). As to conditions: HUTS-21 LIBS mAb binding, at 6.7 µM, stronger effect = higher value.

Assay [8] can be described thus: calorie-restriction mimetic ROS inhibitors, yeast – validation compound set, pilot screen (AID 2706;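 active = superoxide response below 65% of plate, a cut near 3 SD across the whole screen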;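 note: yeast exposed to compound for one week at 30 degrees C before staining; 100% = mean of all compound wells on the same plate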). As to conditions: S. cerevisiae aging, superoxide DHE fluorescence; at 10 µM; stronger effect = lower value.
The target of assay [9] is Beta-adrenergic receptor kinase 1 (Homo sapiens) (UniProt P25098). Nature of the assay: GRK2 binders displacing RNA aptamer, biochemical, validation, human GRK2, bead flow cytometry (AID 488806;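 active = aptamer binding inhibition above 30%, about 3 SD of noise from non-fluorescent compounds; inactive = inhibition at or below 30%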). As to conditions: bead-bound GRK2, FAM-aptamer displacement, at 10 µM, stronger effect = higher value.
Beta-adrenergic receptor kinase 1 (Homo sapiens), sequence (P25098 whole entry, looked up): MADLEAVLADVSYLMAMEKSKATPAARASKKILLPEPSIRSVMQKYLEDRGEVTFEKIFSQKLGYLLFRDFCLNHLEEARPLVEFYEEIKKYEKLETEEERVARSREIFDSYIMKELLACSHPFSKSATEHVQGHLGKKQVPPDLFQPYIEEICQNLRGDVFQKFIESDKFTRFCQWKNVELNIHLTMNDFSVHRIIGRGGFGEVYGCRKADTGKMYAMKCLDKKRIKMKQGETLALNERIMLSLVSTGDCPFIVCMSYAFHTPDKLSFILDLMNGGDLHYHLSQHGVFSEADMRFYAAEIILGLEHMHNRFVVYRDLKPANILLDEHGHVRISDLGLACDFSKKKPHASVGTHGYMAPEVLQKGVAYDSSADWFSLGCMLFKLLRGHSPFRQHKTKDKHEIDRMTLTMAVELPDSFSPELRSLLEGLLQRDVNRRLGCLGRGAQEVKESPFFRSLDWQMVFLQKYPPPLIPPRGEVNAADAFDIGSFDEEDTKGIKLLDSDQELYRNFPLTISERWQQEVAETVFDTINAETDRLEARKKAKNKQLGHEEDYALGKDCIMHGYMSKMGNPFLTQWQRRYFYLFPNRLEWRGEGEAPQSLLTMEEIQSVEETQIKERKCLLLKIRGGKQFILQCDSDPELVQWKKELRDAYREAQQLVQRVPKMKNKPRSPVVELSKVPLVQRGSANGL
Assay [10] addresses AP-2 complex subunit beta (Homo sapiens) (UniProt P63010). The assay is described as follows: beta-arrestin/AP2 interaction blockers – biochemical, validation set, GST-AP2 beads, flow cytometry, pilot screen (AID 504541;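 active = inhibition above 54%, about 3 SD of non-fluorescent compounds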;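 note: AP2 carries R879A mutation and is captured from E. coli lysate; bead-bound FITC arrestin peptide fluorescence measuring arrestin peptide binding to AP2; 0% = DMSO wells and 100% = excess unlabeled arrestin peptide control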). As to conditions: FITC arrestin peptide, at 10 µM, stronger effect = higher value.
A short description of assay [11]: cytosolic pH regulators acting via V-ATPase – S. cerevisiae, pHLuorin, HTS validation (AID 504600; in the data active = response above about 15%;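 note: plate controls were DMSO for no effect and reference compound for full effect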). As to conditions: V-ATPase proton transport, at 10 µM, stronger effect = higher value.
Assay [12] relates to anti-desmoglein-3 scFv antibody binding to human DSG3. The assay is described as follows: blockers of pathogenic pemphigus antibody–desmoglein-3 binding – biochemical, validation compound set, bead-based, flow cytometry, pilot screen (AID 588368;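 active = binding below the plate cutoff, the plate median minus 3 SD, with a reading above zero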;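 note: signal is the median channel fluorescence of bead-bound GFP antibody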). As to conditions: Protein G beads, DSG3-Fc, scFv-GFP binding, at 10 µM, stronger effect = lower value.
In assay [13] the test system is Botulinum neurotoxin type F light chain protease (Clostridium botulinum). The assay is described as follows: Clostridium botulinum type F light chain protease inhibitors, microsphere substrate cleavage, validation (AID 588459). As to conditions: multiplex microsphere protease substrate cleavage assay, flow cytometry; at 10 µM; stronger effect = higher value.
The target in assay [14] is Botulinum neurotoxin type A (Clostridium botulinum) (UniProt P0DPI0). Nature of the assay: BoNT/A light chain protease inhibitors, biochemical, multiplex microsphere flow cytometry, validation set (AID 588460). As to conditions: at 10 µM, stronger effect = higher value.
Botulinum neurotoxin type A (Clostridium botulinum), sequence (P0DPI0 whole entry, looked up): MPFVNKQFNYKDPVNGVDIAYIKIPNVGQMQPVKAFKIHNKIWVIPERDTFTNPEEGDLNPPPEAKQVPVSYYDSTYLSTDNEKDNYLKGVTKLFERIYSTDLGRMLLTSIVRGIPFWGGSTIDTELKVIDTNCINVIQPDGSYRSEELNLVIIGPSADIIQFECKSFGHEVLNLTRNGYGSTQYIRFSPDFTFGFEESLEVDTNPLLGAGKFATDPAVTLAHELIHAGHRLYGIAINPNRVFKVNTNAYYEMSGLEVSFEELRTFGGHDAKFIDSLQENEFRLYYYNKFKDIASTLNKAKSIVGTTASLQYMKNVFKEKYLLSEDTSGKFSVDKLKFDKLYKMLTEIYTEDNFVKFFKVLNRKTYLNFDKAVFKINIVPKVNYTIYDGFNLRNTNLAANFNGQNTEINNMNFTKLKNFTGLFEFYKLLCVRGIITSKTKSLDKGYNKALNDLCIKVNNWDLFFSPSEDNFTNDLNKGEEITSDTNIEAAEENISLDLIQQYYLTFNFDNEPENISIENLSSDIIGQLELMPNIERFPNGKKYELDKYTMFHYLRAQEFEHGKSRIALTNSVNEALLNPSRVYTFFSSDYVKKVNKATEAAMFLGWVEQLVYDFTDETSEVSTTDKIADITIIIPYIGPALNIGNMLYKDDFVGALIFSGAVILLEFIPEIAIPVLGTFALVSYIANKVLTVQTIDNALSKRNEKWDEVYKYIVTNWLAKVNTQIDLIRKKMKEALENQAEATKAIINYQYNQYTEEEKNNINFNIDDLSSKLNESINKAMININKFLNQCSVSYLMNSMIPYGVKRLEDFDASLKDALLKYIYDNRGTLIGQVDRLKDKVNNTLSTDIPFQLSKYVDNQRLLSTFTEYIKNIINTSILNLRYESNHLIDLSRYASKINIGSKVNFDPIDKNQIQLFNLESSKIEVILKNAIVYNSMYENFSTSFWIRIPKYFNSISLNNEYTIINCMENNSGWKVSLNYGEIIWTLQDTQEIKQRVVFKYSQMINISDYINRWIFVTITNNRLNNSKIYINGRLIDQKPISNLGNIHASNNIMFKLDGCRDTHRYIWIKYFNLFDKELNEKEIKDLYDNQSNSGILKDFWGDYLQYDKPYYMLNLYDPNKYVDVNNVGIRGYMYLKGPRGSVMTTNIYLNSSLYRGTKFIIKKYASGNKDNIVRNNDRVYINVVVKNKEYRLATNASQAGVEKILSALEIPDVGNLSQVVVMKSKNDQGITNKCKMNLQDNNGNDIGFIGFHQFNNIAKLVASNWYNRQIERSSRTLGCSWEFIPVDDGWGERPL
The target of assay [15] is Lethal factor (Bacillus anthracis) (UniProt P15917). Nature of the assay: Bacillus anthracis lethal factor inhibition, microsphere flow cytometry protease assay, validation at 10 µM (AID 588461). As to conditions: multiplex microsphere protease cleavage assay, stronger effect = higher value.
Lethal factor (Bacillus anthracis), sequence (P15917 whole entry, looked up): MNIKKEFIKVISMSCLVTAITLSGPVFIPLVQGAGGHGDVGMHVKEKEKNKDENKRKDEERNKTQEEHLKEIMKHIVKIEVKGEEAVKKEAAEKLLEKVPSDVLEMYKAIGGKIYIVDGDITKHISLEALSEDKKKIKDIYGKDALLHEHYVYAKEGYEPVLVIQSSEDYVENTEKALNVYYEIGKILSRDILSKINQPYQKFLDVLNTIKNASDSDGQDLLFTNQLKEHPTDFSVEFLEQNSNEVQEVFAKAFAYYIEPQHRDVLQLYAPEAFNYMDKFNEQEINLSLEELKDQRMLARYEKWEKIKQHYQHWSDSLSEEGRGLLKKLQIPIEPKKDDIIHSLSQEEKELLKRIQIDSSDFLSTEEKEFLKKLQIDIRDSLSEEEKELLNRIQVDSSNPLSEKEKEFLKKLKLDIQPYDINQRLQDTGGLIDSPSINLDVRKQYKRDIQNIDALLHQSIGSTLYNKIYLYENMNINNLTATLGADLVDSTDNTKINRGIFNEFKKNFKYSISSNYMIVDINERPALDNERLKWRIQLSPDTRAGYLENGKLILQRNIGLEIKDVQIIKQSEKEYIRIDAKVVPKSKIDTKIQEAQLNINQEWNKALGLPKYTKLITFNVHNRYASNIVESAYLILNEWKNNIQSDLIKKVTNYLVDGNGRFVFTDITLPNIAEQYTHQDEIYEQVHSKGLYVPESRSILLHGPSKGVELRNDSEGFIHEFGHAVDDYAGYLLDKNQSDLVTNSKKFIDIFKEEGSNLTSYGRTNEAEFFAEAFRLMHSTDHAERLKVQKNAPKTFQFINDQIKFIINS
The nature of assay [16]: Nile Red efflux blockade in pump-expressing yeast – validation compound set, multiplex, phenotypic, pilot screen (AID 588506;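 active = efflux inhibition above 0.42, the validation set average plus 4 SD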;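 note: Nile Red retained in cells so higher fluorescence means more efflux inhibition; 0 = negative control wells and 1 = enniatin B 25 µM full block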). As to conditions: S. cerevisiae pump-expressing triplex, Nile Red efflux flow cytometry; at 10 µM; stronger effect = higher value.
Assay [17] has as its target ATP-binding cassette sub-family B member 6 (Homo sapiens) (UniProt Q9NP58). Nature of the assay: blockers of ABCB6-driven porphyrin uptake – K562-ABCB6 cells, flow cytometry, validation set, pilot screen (AID 588550;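 active = inhibition above the screen-wide mean plus 3 SD, about 51%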;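 note: 0% = DMSO wells and 100% = benzethonium chloride 70 µM positive control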). As to conditions: K562-ABCB6 porphyrin accumulation, 1 h, at 10 µM, stronger effect = higher value.
Assay [18] is described as follows: AML differentiation inducers, ER-HoxA9 marrow cells – cell-based, GFP/MAC1 double positive, flow cytometry, validation set, primary screen (AID 588685;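 active = differentiation response of at least 50%, scaled between solvent and reference control, from cells with both markers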;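 note: compound exposure lasts four days before antibody staining and flow analysis; 0% = DMSO wells and 100% = 5 µM fulvestrant positive control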). As to conditions: stronger effect = higher value.
The target of assay [19] is Beta-2 adrenergic receptor (Homo sapiens) (UniProt P07550). The assay is described as follows: agonist-induced loss of surface beta2AR – cell-based, FAP fluorogen, flow cytometry, validation set, pilot screen (AID 504459;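 active = percent response above 42, roughly 3 SD of non-fluorescent test compounds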;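 note: agonist-driven loss of surface beta2AR via internalization measured by FAP dye flow cytometry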). As to conditions: Am2.2-beta2AR cells, at 10 µM, stronger effect = higher value.
Beta-2 adrenergic receptor (Homo sapiens), sequence (P07550 whole entry, looked up): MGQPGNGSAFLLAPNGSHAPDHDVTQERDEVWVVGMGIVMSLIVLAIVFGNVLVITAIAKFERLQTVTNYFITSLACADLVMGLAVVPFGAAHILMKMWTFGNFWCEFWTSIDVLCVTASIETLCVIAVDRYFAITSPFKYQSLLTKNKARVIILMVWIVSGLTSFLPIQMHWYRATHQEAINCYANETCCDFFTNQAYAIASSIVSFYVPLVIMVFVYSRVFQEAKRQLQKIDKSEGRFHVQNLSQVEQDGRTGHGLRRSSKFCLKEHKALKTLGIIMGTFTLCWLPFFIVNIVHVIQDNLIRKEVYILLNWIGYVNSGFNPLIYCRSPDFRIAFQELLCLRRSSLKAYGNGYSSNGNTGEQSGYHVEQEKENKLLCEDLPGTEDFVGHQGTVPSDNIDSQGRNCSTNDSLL

Results filed as inconclusive are left out. The source made the active and inactive calls. Unless noted, the rule behind the calls is not given here.

ATP-binding cassette sub-family B member 6 (Homo sapiens), sequence (Q9NP58 whole entry, looked up): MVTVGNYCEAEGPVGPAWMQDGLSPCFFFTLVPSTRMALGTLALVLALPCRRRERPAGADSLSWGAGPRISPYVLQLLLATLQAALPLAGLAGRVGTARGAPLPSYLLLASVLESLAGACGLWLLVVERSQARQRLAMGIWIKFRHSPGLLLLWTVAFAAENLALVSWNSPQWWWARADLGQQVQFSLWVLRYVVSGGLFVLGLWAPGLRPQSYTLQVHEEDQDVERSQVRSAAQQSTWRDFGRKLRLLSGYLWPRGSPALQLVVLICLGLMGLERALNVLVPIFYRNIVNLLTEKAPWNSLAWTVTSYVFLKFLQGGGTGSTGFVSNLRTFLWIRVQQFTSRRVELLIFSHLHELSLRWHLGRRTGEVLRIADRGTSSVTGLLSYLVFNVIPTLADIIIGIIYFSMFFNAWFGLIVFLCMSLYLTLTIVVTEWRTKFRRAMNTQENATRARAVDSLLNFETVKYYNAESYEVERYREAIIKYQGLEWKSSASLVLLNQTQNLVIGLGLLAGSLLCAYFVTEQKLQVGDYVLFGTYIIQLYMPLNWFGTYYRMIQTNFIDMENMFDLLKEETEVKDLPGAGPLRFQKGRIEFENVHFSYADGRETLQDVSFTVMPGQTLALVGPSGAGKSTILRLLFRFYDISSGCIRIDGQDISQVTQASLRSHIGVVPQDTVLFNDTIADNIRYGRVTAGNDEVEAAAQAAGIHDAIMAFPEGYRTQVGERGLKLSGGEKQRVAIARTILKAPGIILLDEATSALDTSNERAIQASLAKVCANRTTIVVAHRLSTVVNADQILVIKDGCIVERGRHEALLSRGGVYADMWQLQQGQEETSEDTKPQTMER
AP-2 complex subunit beta (Homo sapiens), sequence (P63010 whole entry, looked up, one chain of several): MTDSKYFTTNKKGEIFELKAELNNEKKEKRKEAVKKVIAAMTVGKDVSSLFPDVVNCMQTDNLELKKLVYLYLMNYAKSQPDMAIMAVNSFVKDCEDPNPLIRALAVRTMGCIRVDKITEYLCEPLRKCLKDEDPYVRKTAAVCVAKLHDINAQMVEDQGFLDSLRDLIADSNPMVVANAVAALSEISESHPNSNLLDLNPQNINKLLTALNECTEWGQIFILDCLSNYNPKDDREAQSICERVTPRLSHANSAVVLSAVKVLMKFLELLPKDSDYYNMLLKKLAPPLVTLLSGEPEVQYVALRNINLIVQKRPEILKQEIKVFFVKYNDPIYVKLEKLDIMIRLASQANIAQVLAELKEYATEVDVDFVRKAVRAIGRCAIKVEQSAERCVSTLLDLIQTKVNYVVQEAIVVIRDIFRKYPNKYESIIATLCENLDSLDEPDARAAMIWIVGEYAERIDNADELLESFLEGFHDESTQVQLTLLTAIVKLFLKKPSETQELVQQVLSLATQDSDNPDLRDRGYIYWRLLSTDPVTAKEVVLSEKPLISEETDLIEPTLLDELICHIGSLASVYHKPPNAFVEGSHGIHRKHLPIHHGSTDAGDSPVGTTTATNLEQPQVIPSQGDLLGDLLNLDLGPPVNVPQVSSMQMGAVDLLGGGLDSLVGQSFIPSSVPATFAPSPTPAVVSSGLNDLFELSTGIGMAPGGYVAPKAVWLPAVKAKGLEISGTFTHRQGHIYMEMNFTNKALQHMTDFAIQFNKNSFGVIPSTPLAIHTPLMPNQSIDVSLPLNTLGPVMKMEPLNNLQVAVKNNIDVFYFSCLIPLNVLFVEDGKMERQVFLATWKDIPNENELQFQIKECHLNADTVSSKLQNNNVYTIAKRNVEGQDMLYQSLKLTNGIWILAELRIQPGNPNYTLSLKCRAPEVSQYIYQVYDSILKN

Regarding `CC(Cc1ccccc1)NCC(=O)Nc1cc(N(C)C)nc2ccccc12` (stereo unspecified), in [1], the percent of DMSO control GFP was 101% (inactive). Moreover, the values for the GFP response vs DMSO in assay [2] and in [4] were 107% (inactive) and 105% (inactive), respectively. Also, in assay [3], the percent response of DMSO control was 93.9% (inactive). Besides, in [5], the GFP response, % of DMSO is 103% (inactive). In addition, the double positive events in assay [6] was found to be 52.9%. Also, the vesicle binding response in [6] is 191% (inactive). Also, the inhibition in assay [7] is -40.4% (inactive); in assay [10], -8.4% (inactive); in assay [13] it was 11.6% (inactive); in [14], 6.4% (inactive); in [15], 0.6% (inactive); in assay [17], 8% (inactive). For the same compound, in [8], the superoxide response (% of plate) was 93.7% (inactive). Also, in [9], the aptamer binding inhibition was 5% (inactive). The response in assay [11] was -1.24% (inactive). In assay [12], the binding (% of control) was 99.3% (inactive). The efflux inhibition (fraction of control) in assay [16] is -0.31 (inactive). Besides, the differentiation response in assay [18] was -18% (inactive).

Consider `O=C(CCCN1CCC2(CC1)C(=O)NCN2c1ccccc1)c1ccc(F)cc1`, for which the percent of DMSO control GFP in assay [1] was 98.9% (inactive). Moreover, the results for the GFP response vs DMSO in [2] and in assay [4] were 95.7% (inactive) and 110% (inactive), respectively. For the same compound, the percent response of DMSO control in [3] was 102% (inactive). In [5], the GFP response, % of DMSO was 113% (inactive). In assay [6], this compound had a double positive events of 62.6%. Moreover, the vesicle binding response in assay [6] is 187% (inactive). The inhibition in [7] is 8.25% (inactive); in assay [10], -9.7% (inactive); in assay [15], 0.5% (inactive); in assay [17], -1% (inactive). Moreover, the superoxide response (% of plate) in assay [8] was 85.3% (inactive). Also, in [9], the aptamer binding inhibition was -1% (inactive). Besides, the response in assay [19] was -35.8% (inactive); in [11], 1.45% (inactive). In addition, in [12], the binding (% of control) is 103% (inactive). Further, the efflux inhibition (fraction of control) in assay [16] is 0.12 (inactive). Further, in assay [18], the differentiation response was 3.88% (inactive).

`O=c1[nH]c2ccccc2n1CCCN1CCC(n2c(=O)[nH]c3cc(Cl)ccc32)CC1`: in [1], the percent of DMSO control GFP is 99.1% (inactive). Besides, the GFP response vs DMSO is 109% (inactive) in [2] and 112% (inactive) in assay [4]. Besides, the percent response of DMSO control in [3] was 91% (inactive). Moreover, the GFP response, % of DMSO in assay [5] was 101% (inactive). In assay [6], the double positive events came to 55.1%. The vesicle binding response in [6] was 240% (inactive). The inhibition is -4.52% (inactive) in assay [7]; -6.83% (inactive) in [10]; 1.3% (inactive) in assay [14]; -2.2% (inactive) in [15]; 2% (inactive) in [17]. Further, in [8], the superoxide response (% of plate) is 114% (inactive). For the same compound, the aptamer binding inhibition in [9] was 1% (inactive). The results for the response in [19] and in assay [11] were 2.71% (inactive) and -0.17% (inactive), respectively. Besides, in assay [12], the binding (% of control) is 101% (inactive). In assay [16], the efflux inhibition (fraction of control) is -0.1 (inactive). Further, the differentiation response in assay [18] is -34.4% (inactive).

Turning to `O=S(=O)(c1ccc(F)cc1)N1CCCCC1c1cccnc1` (stereo unspecified), the percent of DMSO control GFP in assay [1] was 99% (inactive). Besides, the GFP response vs DMSO is 102% (inactive) in assay [2] and 112% (inactive) in [4]. Moreover, the percent response of DMSO control in assay [3] is 98.3% (inactive). Besides, the GFP response, % of DMSO in [5] was 113% (inactive). The compound also returned a double positive events in assay [6] of 62%. Also, in assay [6], the vesicle binding response was 202% (inactive). Moreover, the inhibition in [7] was -2.82% (inactive); in assay [10], -4.49% (inactive); in [13] it was 0.1% (inactive); in assay [14] it was 0.8% (inactive); in assay [15] it was 3.2% (inactive); in [17], 3% (inactive). In addition, the superoxide response (% of plate) in [8] was 99.7% (inactive). The aptamer binding inhibition in [9] is -2% (inactive). Moreover, the response in assay [19] was -9.47% (inactive); in assay [11], 2.55% (inactive). Moreover, in assay [12], the binding (% of control) is 105% (inactive). The efflux inhibition (fraction of control) in assay [16] is 0.08 (inactive). Besides, the differentiation response in assay [18] was -11.9% (inactive).

In general, inhibition refers to the change of the read-out against control, counted positive when it falls.
